Experimental data as given in PubChem BioAssay AID1259418 (Broad Institute, 2018).
The campaign covered roughly 3,400 compounds. About 840 (25%) were called active. Another 11% or so got no clear call; they are omitted. The list is a sample of the results. Results with a measured potency or affinity are listed apart. Unmarked numbers belong to inactive results.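 Rule for the calls: active = fitted half-maximal concentration of signal decrease at or below twice the sample's top tested concentration; inconclusive = flat curve between -70 and -30 percent, or poor fit; inactive = flat within 30 percent, signal rise, or potency above limit.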

Assay: inhibitors of Toxoplasma growth in IFN-γ-primed HeLa – cell-based, ME49Luc, luciferase, 72 h, dose response (AID 1259418)
Conditions: T. gondii ME49Luc in IFN-y HeLa, hits give low values, -100% = high-dose IFN-γ control wells; at 19.5 µM unless noted

| SMILES | max activity |
| --- | --- |
| Cc1ccc2c(c1)cc(S(=O)(=O)c1ccccc1)c(=O)n2CC(=O)NCc1ccc2c(c1)OCO2 | -10.2% [at 0.68 µM] |
| Cc1ccccc1CNC1=NCCNC12CCN(S(=O)(=O)c1cccs1)CC2 | 21.2% [at 10 µM] |
| Cc1cccc(CNC2=NCCNC23CCN(S(=O)(=O)c2ccc(C)c(C)c2)CC3)c1 | -21.5% |
| Cc1ccc(S(=O)(=O)N2CCC3(CC2)NCCN=C3NCc2ccccc2C)c(C)c1 | -17.1% |
| COCCCNC1=NCCNC12CCN(S(=O)(=O)c1ccc(C)cc1C)CC2 | 13.7% [at 10 µM] |
| O=C(CC1N=C2c3ccccc3N=C(SCc3cc(=O)n4ccccc4n3)N2C1=O)NCc1ccc2c(c1)OCO2 (stereo unspecified) | 49.3% |
| Cc1nc(OCC(=O)Nc2ccc(C)c(C)c2)c2ccccc2n1 | 14.4% [at 0.16 µM] |
| O=C(Nc1ccc(Cl)cc1)N1C[C@H]2[C@@H](c3ccccc31)[C@@H](CO)N2CC1CCCCC1 | 10.8% [at 10 µM] |
| CSc1cccc(NC(=O)CN2CCC3(CC2)N=C(c2ccc(F)cc2)C(=O)N3)c1 | 9.26% |
| COc1ccccc1-c1nc(CN2CCc3c(sc4c3CCCC4)C2c2ccccc2)c(C)o1 (stereo unspecified) | 10.8% [at 0.038 µM] |
| COc1ccc(CN2CCO[C@H]3[C@H]2CC[C@H]3OCCCn2cccn2)cc1 | 14.7% [at 5 µM] |
| COc1ccc(CN2C[C@@H]3CN(Cc4cnn(C)c4)C[C@H]3C2=O)cc1 | 20.7% |
| Cc1nc2c(cnn2-c2ccccc2)c(=O)n1-c1cccc2ccccc12 | 22.6% [at 10 µM] |
| COc1ccc2c(c1)NC1(CCN(C(=O)c3ccccc3Cl)CC1)c1cccn1-2 | -5.12% |
| CCOc1ccc(-c2nc(Cn3c(=O)c4c(C)cc(C)nc4n(-c4ccccc4)c3=O)c(C)o2)cc1 | 8.31% [at 0.16 µM] |
| COc1ccc(NC(=O)N2CCCCN3[C@@H](CO)[C@H](c4ccc(-c5ccccc5F)cc4)[C@@H]3C2)cc1 | 20.7% [at 5 µM] |
| O=C(Nc1ccccc1F)N1CCCCN2[C@H](C1)[C@H](c1ccc(/C=C/c3ccccc3)cc1)[C@@H]2CO | 35.7% [at 10 µM] |
| CCc1ccc(-n2nnc(C(=O)N3CCC(N4CCCCC4)CC3)c2-c2ccncc2)cc1 | 6.73% [at 5 µM] |
| Cc1[nH]c2ccccc2c1C(=O)C(=O)NC1CC(=O)N(c2ccc3c(c2)OCCO3)C1 (stereo unspecified) | 7.24% |
| Cc1ccc(-c2coc(-c3ccc(NC(=O)COc4ccccc4C)cc3)n2)c(C)c1 | -20.2% [at 1.35 µM] |
| COc1ccc(-c2nc(N(C)C3CCCCC3)c3ccccc3n2)cc1 | 11.7% |
| COc1ccccc1Nc1nc(-c2ccc(Cl)cc2)nc2ccccc12 | -18.5% [at 0.68 µM] |
| Cc1ccsc1C(=O)Nc1ccc(-c2nc(-c3ccccc3)co2)cc1 | 30.4% [at 0.68 µM] |

| SMILES | max activity |
| --- | --- |
| COc1cccc(N(Cc2nc(-c3ccccc3)oc2C)S(=O)(=O)c2ccc(C)cc2)c1 | -7.21% [at 1.35 µM] |
| O=C(Cn1c(=O)c(S(=O)(=O)c2ccccc2)cc2ccccc21)NC1CCCC1 | 9.84% [at 0.35 µM] |
| CCOc1ccccc1-c1nc(CN2CCc3c(sc4c3CCCC4)C2c2ccccc2)c(C)o1 (stereo unspecified) | 19.5% |
| CC1=CCC=CC1C(=O)Nc1ccc2c(c1)CCC(=O)N2C (stereo unspecified) | 56.7% |
| Cc1ccc(-c2coc(-c3ccc(NC(=O)Nc4ccccc4)cc3)n2)cc1 | -15.8% |
| Cc1ccc(-c2coc(-c3ccc(NC(=O)COc4ccc(F)cc4)cc3)n2)c(C)c1 | 10.4% [at 0.35 µM] |
| Cc1cc(C)cc(S(=O)(=O)N2CCC3(CC2)NCCN=C3NCc2cccc(F)c2)c1 | -38.9% |
| COCCCNC1=NCCNC12CCN(S(=O)(=O)c1cc(C)cc(C)c1)CC2 | 11.6% [at 10 µM] |
| Cc1nc(-c2ccc(F)cc2)sc1-c1ccc(SCc2ccc(Cl)c(Cl)c2)nn1 | 7.38% [at 2.6 µM] |
| COc1cc(NC(=O)CN2CCC3(CC2)N=C(c2ccc(F)cc2)C(=O)N3)cc(OC)c1 | 16.7% [at 10 µM] |
| O=C(COc1ccc(Br)cc1)Nc1cncc(-c2nc3ccccc3o2)c1 | 8.52% [at 0.16 µM] |
| COc1cccc(S(=O)(=O)N2CCCCN3[C@H](CO)[C@@H](c4ccc(C#CCC(C)C)cc4)[C@@H]3C2)c1 | 106% |
| COc1cccc(S(=O)(=O)N2CCCCN3[C@H](C2)[C@@H](c2ccc(C#CCC(C)C)cc2)[C@@H]3CO)c1 | 100% [at 0.08 µM] |
| O=S(=O)(c1ccccc1)N1CCCCN2[C@H](C1)[C@H](c1ccc(C#CC3CCCC3)cc1)[C@@H]2CO | 27.4% [at 5 µM] |
| COc1cc(C(=O)N2CCC3(CC2)Nc2cc(F)ccc2-n2cccc23)cc(OC)c1OC | 5.03% [at 0.68 µM] |
| COc1cccc(NC(=O)Nc2ccc(-c3nc(-c4ccc(C)cc4)co3)cc2)c1 | 21.2% [at 0.16 µM] |
| COc1ccc(NC(=O)N2CCN(Cc3nc(-c4cccc(Cl)c4)oc3C)CC2)cc1OC | -22.8% |
| Cc1cccc(NC(=O)N2CCN(Cc3nc(-c4cccc(Cl)c4)oc3C)CC2)c1C | 13.9% [at 5 µM] |
| Cc1oc(-c2cccc(Cl)c2)nc1CN1CCN(C(=O)Nc2ccccc2C(F)(F)F)CC1 | -9.46% [at 2.6 µM] |
| Cc1cc(C)cc(NC(=O)N2CCN(Cc3nc(-c4cccc(Cl)c4)oc3C)CC2)c1 | 11% [at 1.35 µM] |
| Cc1oc(-c2cccc(Cl)c2)nc1CN1CCN(C(=O)Nc2ccccc2)CC1 | -19.4% |
| CCc1ccc(NC(=O)N2CCN(Cc3nc(-c4cccc(Cl)c4)oc3C)CC2)cc1 | -13.8% |
| COc1ccc(-c2nc(Cn3c(=O)c4c(C)cc(C)nc4n(-c4ccccc4)c3=O)c(C)o2)c(OC)c1 | 5.72% [at 2.6 µM] |
